In general, AC50 refers to the midpoint of the concentration-response curve, whichever way the signal moves.

Where “and” joins values, the source holds several entries; their conditions need not be identical. Identical values can stand only once. Calls of active or inactive are those of the source. Rule for the calls: active = hit-call score of the fitted dose curve at least 0.9, where 1 is the maximum; inactive = score below 0.9.

One assay is described as follows: CCTE_Shafer_MEA_dev_spike_duration_mean: CCTE's Neural Network Formation Assay for Mean Spike Duration, Shafer Lab (AID 2284051).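 For AC50: potency for a decrease in mean network spike duration versus DMSO.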 In short, it runs like this: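 Spontaneous activity was recorded on days 5, 7, 9 and 12 from rat cortical cultures grown on microelectrode arrays and dosed continuously from day 0, with media and compound renewed after the DIV 5 and 9 recordings. Network-spike duration was collapsed by area under the curve.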
On to `Brc1cc(Br)c(Oc2cc(Br)c(Br)cc2Br)cc1Br`, for which the compound was classed as inactive.

With `CC(C)O`, the AC50 is 14.3 µM (active).

Consider `F`, for which the result was inactive.

`CC(=O)N[C@@H](CC(=O)O)C(=O)O`: the compound was called inactive.

Consider `CCCCCC=C(C)C(CC)CCO` (stereo not given), for which the result was inactive.

As for `BrC1CC(Br)CC(Br)CC(Br)CC(Br)CC(Br)C1` (stereo not given), the AC50 is 3.57 µM (active).

Consider `C[C@@H]1CC[C@@H](C(C)(C)O)[C@H](O)C1`, for which the compound was classed as inactive.

Regarding `CC(C)c1nn(C(=O)NC(C)(C)C)c(=O)n1N`, the outcome was inactive.

With `[O]=[V]([OH])([OH])[OH]`, the AC50 was 15 µM (active).

In the case of `CCc1ccccc1`, the compound was called inactive.

In the case of `CN(C)CCCn1cc(C2=C(c3c[nH]c4ccccc34)C(=O)NC2=O)c2ccccc21`, the AC50 is 6.41 µM (active) and 5 µM (active) and 3.28 µM (active).

In the case of `CCCCCC(C)(CC)C(=O)NC` (stereo not given), the AC50 was 9.92 µM (active).

As for `Cc1[nH]n(C)c(=O)c1C(=O)c1ccc(C(F)(F)F)cc1S(C)(=O)=O`, the compound was classed as inactive.

Turning to `CC(CNC(=S)[S-])NC(=S)[S-].[Zn+2]` (stereo not given), the half-maximal activity concentration (AC50) is 8.64 µM (active).

`C[C@@H]1CCO[C@H]2Cn3cc(C(=O)NCc4ccc(F)cc4F)c(=O)c(O)c3C(=O)N12`: the AC50 is 0.901 µM (active).

A further assay in a line: CCTE_Shafer_MEA_dev_network_spike_duration_std: CCTE's Neural Network Formation Assay for Standard Deviation of Network Spike Duration, Shafer Lab (AID 2284052).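 Note: hits are decreases in network spike duration SD versus DMSO vehicle.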 In short, it runs like this:
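Network spike duration variability was collapsed across recordings on days 5, 7, 9 and 12 by trapezoidal area-under-curve and fitted downward against DMSO. Cultures were rat cortical neurons on PEI-coated MEA plates, dosed continuously from plating, refed with compound DIV 5/9.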
With `Brc1cc(Br)c(Oc2cc(Br)c(Br)cc2Br)cc1Br`, the outcome was inactive.

On to `CC(C)O`, for which the compound was classed as inactive.

With `F`, the result was inactive.

`CC(=O)N[C@@H](CC(=O)O)C(=O)O`: the result was inactive.

In the case of `CCCCCC=C(C)C(CC)CCO` (stereo not given), the outcome was inactive.

Turning to `BrC1CC(Br)CC(Br)CC(Br)CC(Br)CC(Br)C1` (stereo not given), the concentration at half-maximal activity (AC50) is 5.04 µM (active).

Turning to `C[C@@H]1CC[C@@H](C(C)(C)O)[C@H](O)C1`, the call was inactive.

For `CC(C)c1nn(C(=O)NC(C)(C)C)c(=O)n1N`, the call was inactive.

As for `[O]=[V]([OH])([OH])[OH]`, the call was inactive.

Regarding `CCc1ccccc1`, the call was inactive.

Regarding `CN(C)CCCn1cc(C2=C(c3c[nH]c4ccccc34)C(=O)NC2=O)c2ccccc21`, the outcome was inactive.

With `CCCCCC(C)(CC)C(=O)NC` (stereo not given), the compound was classed as inactive.

Consider `Cc1[nH]n(C)c(=O)c1C(=O)c1ccc(C(F)(F)F)cc1S(C)(=O)=O`, for which the outcome was inactive.

For `CC(CNC(=S)[S-])NC(=S)[S-].[Zn+2]` (stereo not given), the half-maximal activity concentration (AC50) was 3.38 µM (active).

In the case of `C[C@@H]1CCO[C@H]2Cn3cc(C(=O)NCc4ccc(F)cc4F)c(=O)c(O)c3C(=O)N12`, the outcome was inactive.

A short description of the next assay: CCTE_Shafer_MEA_dev_per_network_spike_spike_number_mean: CCTE's Neural Network Formation Assay for Mean Number of Spikes in a Network Spike, Shafer Lab (AID 2284053).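 For AC50: fitted as decrease in spikes per network spike relative to DMSO.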 A digest of the protocol: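 Mean spike count within each network spike, taken in a 0.05 s window at its peak, was recorded on days 5, 7, 9 and 12 and integrated as trapezoidal area under the curve. Rat cortical cultures on MEA plates received continuous compound from day 0, refreshed at medium changes on DIV 5 and 9.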
As for `Brc1cc(Br)c(Oc2cc(Br)c(Br)cc2Br)cc1Br`, the result was inactive.

Consider `CC(C)O`, for which the concentration at half-maximal activity (AC50) was 5.31 µM (active).

As for `F`, the result was inactive.

With `CC(=O)N[C@@H](CC(=O)O)C(=O)O`, the compound was called inactive.

For the compound `CCCCCC=C(C)C(CC)CCO` (stereo not given), the outcome was inactive.

Consider `BrC1CC(Br)CC(Br)CC(Br)CC(Br)CC(Br)C1` (stereo not given), for which the half-maximal activity concentration (AC50) was 4.17 µM (active).

Consider `C[C@@H]1CC[C@@H](C(C)(C)O)[C@H](O)C1`, for which the outcome was inactive.

With `CC(C)c1nn(C(=O)NC(C)(C)C)c(=O)n1N`, the outcome was inactive.

As to `[O]=[V]([OH])([OH])[OH]`, the half-maximal activity concentration (AC50) was 13.9 µM (active).

Turning to `CCc1ccccc1`, the compound was classed as inactive.

With `CN(C)CCCn1cc(C2=C(c3c[nH]c4ccccc34)C(=O)NC2=O)c2ccccc21`, the AC50 is 1.61 µM (active) and 2.57 µM (active) and 5 µM (active).

For `CCCCCC(C)(CC)C(=O)NC` (stereo not given), the outcome was inactive.

Regarding `Cc1[nH]n(C)c(=O)c1C(=O)c1ccc(C(F)(F)F)cc1S(C)(=O)=O`, the call was inactive.

Consider `CC(CNC(=S)[S-])NC(=S)[S-].[Zn+2]` (stereo not given), for which the AC50 was 24.7 µM (active).

`C[C@@H]1CCO[C@H]2Cn3cc(C(=O)NCc4ccc(F)cc4F)c(=O)c(O)c3C(=O)N12`: the AC50 was 0.983 µM (active).

Source of the values: PubChem BioAssay (EPA / NIEHS).
